Compound activity as filed in PubChem BioAssay.
Gal4-VP16 FLuc: VP16 counterscreen qHTS for inhibitors of ROR gamma transcriptional activity; hit rate 3.5% among 310,000; Potency, µM (top dose mostly 53.6 µM), for inactives: at the top dose activity, negative = inhibition, most hits filed as inhibitors; Drosophila S2 Gal4-VP16 UAS-luciferase, luminescence, 20 h;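 also: Gal4-VP16 expression switched on by copper sulfate through the metallothionein promoter; potency is read from the fitted curve at half-maximal effect; nearly all actives have a fitted effect of over 50% in size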
RORg inh: qHTS for inhibitors of ROR gamma transcriptional activity | Nuclear receptor ROR-gamma (Mus musculus), P51450 | Drosophila S2 Gal4-RORgamma UAS-luciferase reporter, 20 h | Potency, µM (titrated, usually from 53.6 µM), without a hit: top-dose activity change, negative = inhibition, actives largely listed as inhibitors | hit rate 5.4% among 310,000 | AID 2551, 2010; also: potency is read from the fitted curve at half-maximal effect; nearly all actives have a fitted effect of over 60% in size
Target sequence (P51450 whole entry, looked up, the tested form may be a part): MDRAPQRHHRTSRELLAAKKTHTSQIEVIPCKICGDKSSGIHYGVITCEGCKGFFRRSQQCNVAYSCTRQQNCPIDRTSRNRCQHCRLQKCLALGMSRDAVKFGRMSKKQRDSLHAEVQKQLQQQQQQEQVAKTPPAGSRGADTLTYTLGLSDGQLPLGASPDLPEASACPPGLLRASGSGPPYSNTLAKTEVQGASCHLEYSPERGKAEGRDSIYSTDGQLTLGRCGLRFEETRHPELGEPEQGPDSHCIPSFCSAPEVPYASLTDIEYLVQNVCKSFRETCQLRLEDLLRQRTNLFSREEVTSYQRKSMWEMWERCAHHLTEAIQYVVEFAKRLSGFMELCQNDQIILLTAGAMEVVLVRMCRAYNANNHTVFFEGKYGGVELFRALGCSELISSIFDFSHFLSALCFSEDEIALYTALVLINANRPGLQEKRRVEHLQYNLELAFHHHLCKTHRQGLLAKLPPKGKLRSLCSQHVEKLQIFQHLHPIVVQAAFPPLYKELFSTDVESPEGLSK
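ROR gamma transcriptional activity was tracked as Gal4-UAS luciferase output in stably transfected Drosophila Schneider cells, with compound added 1 hr before 700 uM copper sulfate induction and a 20 hr ambient-temperature incubation.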
IL-1B inflam inh: qHTS for Inhibitors of Inflammasome Signaling: IL-1-beta AlphaLISA Primary Screen | hit rate 4.7% among 360,000 | THP-1 LPS/ATP IL-1B secretion, AlphaLISA, 16 h; stronger effect = lower value | activity change, % at 57.5 µM | AID 743279, 2014; in the data active = activity change below about -50%; inconclusive = mostly about -30% to -49%
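THP-1 cells pretreated 1 hr with compounds (up to 57.5 uM final), then stimulated with LPS (250 ng/mL final) plus ATP (1.25 mM final); secreted IL-1B measured by AlphaLISA after 16 hr, decreased signal indicating inhibition.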
LDHA block: qHTS assay for inhibitors of human lactate dehydrogenase; L-lactate dehydrogenase A chain (Homo sapiens), P00338; purified LDHA, NADH/diaphorase-resazurin fluorescence; stronger effect = lower value; activity change, % (values are at about 110 or 230 µM); hit rate 0.15% among 480,000; in the data active = activity change below about -30%; inconclusive = mostly about -25% to -30%;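 also: plate controls were DMSO wells for no effect and wells without enzyme for full effect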
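LDH5 2 nM; NADH 0.06 mM, pyruvate 0.2 mM; 200 mM Tris pH 7.4, EDTA, Tween-20; 5 min RT. Detection: diaphorase 0.133 mg/mL + resazurin 37 µM, fluorescence ex540/em590 at 0 and 20 min; normalized to enzyme-free and DMSO wells.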
DT40 TDP1 no CPT: qHTS for Inhibitors of human tyrosyl-DNA phosphodiesterase 1 (TDP1): qHTS in cells in absence of CPT | DT40 Tdp1-/- hTDP1 cells, no CPT, ATP luminescence, 48 h | Potency, µM (series often up to 46.2 µM), for the others: at the top dose activity change, negative = growth inhibition, most hits filed as inhibitors | hit rate 15% among 420,000 | AID 686978, 2013; also: potency is read from the fitted curve at half-maximal effect; nearly all actives have a fitted effect of over 55% in size
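Luminescent ATP content (CellTiter-Glo) served as the growth readout. Knockout chicken DT40 cells expressing human TDP1 were exposed to compounds without camptothecin for a minimum 48 hr at 37 °C.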
DT40 TDP1 CPT: qHTS for Inhibitors of human tyrosyl-DNA phosphodiesterase 1 (TDP1): qHTS in cells in presence of CPT; chicken DT40 Tdp1-/-;hTDP1 cells + 20 nM CPT, ATP luminescence, 48 h; Potency, µM (highest dose often 46.2 µM), without a hit: at the highest dose activity change, negative = growth inhibition, hits mostly inhibitors; hit rate 12% among 420,000; AID 686979, 2013; also: potency is read from the fitted curve at half-maximal effect; nearly all actives have a fitted effect of over 55% in size
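Chicken DT40 Tdp1-/- cells stably complemented with human TDP1 were seeded at 400 cells/well in medium containing 20 nM camptothecin, exposed to pin-transferred compounds, and grown at 37 °C for at least 48 hr. Viability was read as ATP luminescence.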
* marks the source's active call; other numbers are inactive results; ? = inconclusive; nt = not tested or not shown; ! = not active in a repeat; [ ] = remark or other dose. The list is not random: actives were taken first. Their share in the collection is about 18%. Unless noted, calls follow the shape of the dose curve; as a rule, active = well fitted curve in the direction sought with a large enough effect; inconclusive = small, poorly fitted or top-dose-only effect, or another doubt; inactive = no such curve, though single readings can be large; an effect the other way counts as inactive or inconclusive. Unless noted, % is scaled to controls: 0 for no effect and ±100 for the full control effect.

SMILES | Gal4-VP16 FLuc | RORg inh | IL-1B inflam inh | LDHA block | DT40 TDP1 no CPT | DT40 TDP1 CPT
Cc1[nH]c2ccccc2c1C1(O)C(=O)N(Cc2ccc3c(c2)OCO3)c2ccccc21 (configuration not stated) | -5% | 3% | 12 | 6 | 5.2µM* | 3.3µM*
Cc1cc(/C=N/Nc2nc(N)ncc2[N+](=O)[O-])c(C)n1-c1ccccc1F | 7.1µM* | 1.6µM* | nt | nt | nt | nt
Cc1ccc(CN2CCC(CO)(CC3CCCCO3)CC2)o1 (configuration not stated) | -11% | -17% | -3 | -4 | -2% | 16%
Clc1ccccc1/C=C/c1nc(-c2ccccn2)no1 | ? | 2.5µM* | -13 | -9 | -23% | 17%
CCc1cccc(CC)c1NC(=O)c1ccc(CSc2ccc(C)cc2)cc1 | nt | nt | nt | 3 | nt | nt
COc1ccc(CN(C)S(=O)(=O)c2ccc3c(c2)OCCCO3)cc1OC | nt | nt | nt | -1 | nt | nt
CCCn1c(SCC(=O)Nc2cccc(C)n2)nc2c1c(=O)n(C)c(=O)n2C | 0% | 18% | 22 | 2 | ? | 18µM*
Clc1ccc(-c2cn3cc(Cl)ccc3n2)cc1 | 13µM* | 10µM* | 11 | -4 | -11% | -2%
COc1ccccc1-c1cc2nc(C)c(CCC(=O)NCc3cccc(Cl)c3)c(C)n2n1 | nt | nt | nt | -3 | 18µM* | ?
NC(=O)c1c(NC(=O)c2nn(-c3cccc(Cl)c3)ccc2=O)sc2c1CCCC2 | nt | nt | nt | 4 | nt | nt
COc1cccc(-c2nc(-c3ccc(S(=O)(=O)N4CCCCC4)cc3)cs2)c1OC | nt | nt | nt | -3 | nt | nt
CCc1cccc(NC(=S)N2CCC(c3ccccc3)C2)c1 (configuration not stated) | 10µM* | 7.1µM* | -1 | -6 | ? | ?
CCOC(=O)c1ccc2c(c1)C1C=CCC1C(C(=O)OCC)N2 (configuration not stated) | -4% | ? | 3 | 2 | ? | ?
COc1ccc(C)cc1-n1nnnc1SCn1nnc2ccccc2c1=O | -18% | 19% | -14 | 0 | 16µM* | 16µM*
CCOc1ccc(CCNC(=O)CN2C(=O)c3cccnc3Oc3ccc(Cl)cc32)cc1 | -5% | 1% | -10 | -2 | 21µM* | ?
Cn1c(=O)c2c(ncn2CC(=O)c2ccc3ccccc3c2)n(C)c1=O | nt | nt | nt | 1 | nt | nt
Cc1ccc(CNC(=O)c2cc3c(s2)-c2cc(C)sc2CC3)cc1 | nt | nt | nt | 1 | nt | nt
CCN(CC)c1ccc(N=Cc2ccc(Br)s2)cc1 | nt | nt | nt | 26 | nt | nt
COc1ccccc1OCC(O)Cn1c(=N)n(CCN2CCCCC2)c2ccccc21 (configuration not stated) | -6% | -20% | -53* | -11 | 16µM* | ?
Cc1ccccc1Cn1c2ccccc2c2cnn(CC(=O)NCCCN3CCN(C)CC3)c(=O)c21 | -7% | 1% | ? | -6 | ? | ?
Cc1ccc(C)c(-c2csc(NC(=O)C3=COCCO3)n2)c1 | nt | nt | -10 | 0 | 16µM* | 21µM*
O=C(O)c1ccc(-n2cccc2/C=C2\NC(=O)N(Cc3ccccc3)C2=O)cc1 | nt | nt | nt | -15 | nt | nt
Cc1occc1C(=O)N1CCN(c2ccc([N+](=O)[O-])cc2)CC1 | 1% | -3% | -4 | 0 | ? | ?
COc1cccc(CN2CCc3nc(Nc4ccc5c(c4)OCCO5)ncc3C2)c1 | nt | nt | nt | -4 | ? | ?
O=C(COc1cccc2c1CCN(Cc1ccccc1F)C2=O)N1CCCCC1 | -12% | 17% | -3 | -5 | 21µM* | ?
SMILES | Gal4-VP16 FLuc | RORg inh | IL-1B inflam inh | LDHA block | DT40 TDP1 no CPT | DT40 TDP1 CPT
CC(C)C(NC(=O)C1O[C@@H]2OC(C)(C)O[C@@H]2[C@H]2OC(C)(C)O[C@@H]12)C(=O)O (some centres not stated) | nt | nt | nt | -1 | nt | nt
Cc1ccc(C(=O)N/C(=C\c2ccccc2)C(=O)OCc2ccccc2)cc1 | -6% | 40% | -51* | -1 | ? | 29µM*
Cn1c(=O)c2c(nc(N3CCN(c4cccc(Cl)c4)CC3)n2Cc2ccc(F)cc2)n(C)c1=O | nt | nt | nt | 1 | nt | nt
Cc1ccc(S(=O)(=O)Oc2ccc(N3C(=O)C4C5CCC(C5)C4C3=O)cc2)cc1 (configuration not stated) | ? | 5% | 27 | -5 | 23µM* | 4.1µM*
COc1ccc(OC)c(-c2csc(NC(=O)CN3C(=O)C4CCCCC4C3=O)n2)c1 (configuration not stated) | nt | nt | -56* | -4 | -16% | -25%
Cc1cc(Cl)ccc1NC(=O)CSc1nc2cc([N+](=O)[O-])ccc2o1 | nt | nt | nt | -13 | nt | nt
O=C(Nc1ccc(F)cc1)c1cccnc1 | 22% | 26% | 0 | -14 | ? | 9.2µM*
COc1cccc(C(=O)Oc2ccc(-c3ccc(C)cc3)cc2)c1 | nt | nt | nt | 2 | nt | nt
Cc1noc(C)c1CCC(=O)Nc1nc(-c2ccc3c(c2)CCO3)cs1 | nt | nt | nt | -1 | nt | nt
O=C(c1cc(=O)[nH]c2ccccc12)N1CCC(CCc2ccc(O)cc2)CC1 | nt | nt | nt | 1 | nt | nt
Cc1ccc(-c2cccc(C3CC=CC4C3C(=O)N(Cc3ccccc3)C4c3ccc(C(F)(F)F)cc3)c2)cc1 (configuration not stated) | 5% | 13% | 47 | -7 | 13µM* | 13µM*
COc1cccc(NC(=O)c2ccc(-c3nc(COc4ccccc4)c(C)o3)cc2)c1 | nt | nt | nt | 2 | ? | ?
COC(=O)[C@@]1(Cc2ccc(F)cc2)[C@H]2c3cc(C(=O)N(C)C)n(Cc4ccc(OC)c(OC)c4)c3C[C@H]2CN1C(=O)c1ccccc1 | -17% | ? | -2 | -19 | ? | ?
COc1ccc(Cc2c(-c3ccccc3)nc3cc(C)c(Br)c(C)n23)c(C)c1 | nt | nt | 0 | -2 | ? | ?
Cc1cccc(C)c1NC(=O)C(c1ccccc1OC(F)(F)F)N1CCC(c2ccccc2)CC1 (configuration not stated) | nt | nt | -19 | -1 | 16µM* | ?
COc1ccc(C2=NOC(Cn3nc(C(=O)NCc4ccccc4OC)cc3-c3ccccc3)C2)cc1 (configuration not stated) | nt | nt | 3 | -4 | 21µM* | 23µM*
O=C(NC(NC(=S)Nc1ccccc1Cl)C(Cl)(Cl)Cl)c1cccc(Cl)c1 (configuration not stated) | 13µM* | ? | -87* | -7 | 8.2µM* | 4.6µM*
Fc1ccc(-n2c(=S)[nH]c3cccnc32)cc1 | ? | ? | 18 | 2 | ? | -29%
O=C(NCc1ccc(Cl)cc1)c1cccnc1 | -3% | 1% | 5 | -1 | ? | ?
CCC(=O)Nc1ccc(C)cc1-c1nnc(SCC(=O)Nc2cccc(Cl)c2Cl)[nH]c1=O | nt | nt | nt | 1 | nt | nt
C(=N\Nc1nc(N2CCOCC2)nc(N2CCOCC2)n1)/c1ccncc1 | -12% | 0% | 8 | -8 | -18% | 0%
COc1ccc(C2CC2(C#N)C(=O)Nc2ccc(Cl)cc2Cl)cc1 (configuration not stated) | nt | nt | nt | -11 | nt | nt
